The source of these data is article PMC5540273 (PLoS ONE, 2017).

The subject of experiment [1] is T1, RSK2(Kin.Dom.2-C-terminal).
T1 construct: gene RPS6KA3
The following applies: n = 1.

For experiment [2], the system named is T2, RSK3(Kin.Dom.1-N-terminal).
T2 construct: gene RPS6KA2
The following applies: n = 1.

In experiment [3] the test system is T3, RSK3(Kin.Dom.2-C-terminal).
T3 construct: gene RPS6KA2
The following applies: n = 1.

Experiment [4] relates to T4, RSK4(Kin.Dom.1-N-terminal).
T4 construct: gene RPS6KA6
Conditions: concentration: 1 μM, replicates: in singlicate; n = 1.

Experiment [5] concerns T5, RSK4(Kin.Dom.2-C-terminal).
T5 construct: gene RPS6KA6
Conditions: n = 1.

The next experiment relates to S6K1. Conditions: n = 1.
The next experiment deals with SBK1. Conditions: n = 1.
Another experiment deals with SGK2. The following applies: concentration: 1 μM, replicates: in singlicate; n = 1.
For the next experiment, the system named is SGK3. Conditions: n = 1.
Another experiment deals with SGK. The following applies: concentration: 1 μM, replicates: in singlicate; n = 1.
[6] abbreviates: concentration: 1 μM, replicates: in singlicate.
Where [7] appears, read: concentration: 1 μM,replicates: in singlicate, 1 µM.

“And” between values parts separate entries of the source, which are not always exact repeats. Equal entries are not always repeated. Where two headings read alike, the source gives them in different places.
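Also: KINOMEscan kinase panel screen.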

For `O=C(O)COc1ncnc2cc(-c3ccc4[nH]ncc4c3)sc12`, the “%Inh” value in experiment [1] (setting [6]) was found to be 0%; in experiment [2] (setting [6]), 26%; in experiment [3] (setting [6]), 29%; in experiment [4], 23%; in experiment [5] (setting [6]), 15%; in the experiment with S6K1 (setting [6]), 0%. The “%Inh” value in the experiment on SBK1 (setting [6]) is given as 45%; in the experiment on SGK2, 9%; in the experiment on SGK3 (setting [6]) it was 35%; in the experiment on SGK, 4%.

For the compound `CSc1nn2c(=O)cc(N3CCOCC3)nc2n1Cc1cccc(C(F)(F)F)c1C` [GSK2363608], the “%Inh” value was 0% and 5% in experiment [1] (setting [7]); 0% and 16% in experiment [2] (setting [7]); 10% and 0% in experiment [3] (setting [7]); 0% in experiment [4]; 3% and 0% in [5] (setting [7]); 3% and 10% in the experiment on S6K1 (setting [7]). Also, the “%Inh” value in the experiment with SBK1 (setting [7]) was 1% and 2%; in the experiment on SGK2, 0%; with SGK3 (setting [7]), 6% and 4%; in the experiment with SGK it was 0%.

Turning to `Cc1ccc(-c2cc(-c3c[nH]nc3-c3ccccn3)ccn2)cc1` [GW684088], the “%Inh” value in experiment [1] (setting [6]) amounted to 30%; in experiment [2] (setting [6]), 0%; in experiment [3] (setting [6]), 25%; in experiment [4], 0%; in experiment [5] (setting [6]), 62%; in the experiment with S6K1 (setting [6]) it was 5%. The “%Inh” value in the experiment with SBK1 (setting [6]) was 4%; in the experiment with SGK2 it was 0%; with SGK3 (setting [6]), 4%; in the experiment on SGK, 0%.

For the compound `COc1ccccc1-c1ccc2c(NC(=O)C3CC3)n[nH]c2n1` [SB-711239], the “%Inh” value in experiment [1] (setting [6]) amounted to 7%; in experiment [2] (setting [6]), 0%; in experiment [3] (setting [6]) it was 0%; in experiment [4], 4%; in experiment [5] (setting [6]), 22%; in the experiment on S6K1 (setting [6]), 7%. The “%Inh” value in the experiment on SBK1 (setting [6]) is given as 68%; in the experiment with SGK2, 4%; in the experiment with SGK3 (setting [6]) it was 3%; in the experiment on SGK, 0%.

As to `COc1ccc2nc(-c3cccc(C)n3)nc(Nc3ccncc3)c2c1` [GSK204919], the “%Inh” value in experiment [1] (setting [6]) is reported as 19%; in experiment [2] (setting [6]) it was 19%; in [3] (setting [6]), 0%; in [4], 0%; in experiment [5] (setting [6]) it was 26%; with S6K1 (setting [6]), 1%. Also, the “%Inh” value with SBK1 (setting [6]) is 21%; in the experiment on SGK2, 0%; with SGK3 (setting [6]) it was 0%; in the experiment with SGK it was 0%.

Regarding `COc1cc(Nc2nccc(N3CCC(NC(=O)Nc4cc(C)ccc4C)C3)n2)cc(OC)c1OC` (stereo not drawn) [GSK1379762], the “%Inh” value in [1] (setting [6]) was determined as 2%; in experiment [2] (setting [6]), 9%; in experiment [3] (setting [6]), 0%; in experiment [4] it was 0%; in [5] (setting [6]), 14%; in the experiment on S6K1 (setting [6]) it was 3%. Also, the “%Inh” value in the experiment with SBK1 (setting [6]) was found to be 6%; in the experiment with SGK2, 12%; in the experiment with SGK3 (setting [6]) it was 0%; in the experiment with SGK it was 0%.

For the compound `O=c1cc(N2CCOCC2)nc2n(Cc3cccc(Cl)c3Cl)ccn12` [GSK2286295], the “%Inh” value in [1] (setting [6]) worked out at 8%; in [2] (setting [6]) it was 0%; in [3] (setting [6]) it was 28%; in experiment [4], 0%; in experiment [5] (setting [6]), 1%; in the experiment with S6K1 (setting [6]), 0%. In addition, the “%Inh” value in the experiment on SBK1 (setting [6]) stood at 9%; with SGK2, 14%; with SGK3 (setting [6]) it was 9%; with SGK, 22%.

Regarding `CC(=O)Nc1nc2cnc(Nc3cc(NC(=O)c4cccc(CCC#N)c4)ccc3C)nc2s1`, the “%Inh” value in experiment [1] (setting [6]) was found to be 6%; in experiment [2] (setting [6]), 0%; in experiment [3] (setting [6]), 1%; in experiment [4] it was 24%; in experiment [5] (setting [6]) it was 0%; in the experiment with S6K1 (setting [6]) it was 3%. In addition, the “%Inh” value turned out to be 0% with SBK1 (setting [6]), 0% in the experiment on SGK2, 7% in the experiment on SGK3 (setting [6]) and 0% in the experiment on SGK.

As to `Cn1cncc1-c1ccc2ncnc(Nc3ccc(OCc4ccccc4)cc3)c2c1` [GW320571], the “%Inh” value is given as 20% in experiment [1] (setting [6]); 23% in [2] (setting [6]); 0% in [3] (setting [6]); 19% in experiment [4]; 0% in experiment [5] (setting [6]); 2% in the experiment on S6K1 (setting [6]). In addition, the “%Inh” value came out at 28% in the experiment with SBK1 (setting [6]), 0% in the experiment on SGK2, 0% in the experiment on SGK3 (setting [6]) and 0% in the experiment on SGK.

Consider `C[C@@H]1CCCCN1c1cc(-c2ccc3c(N)n[nH]c3c2)nc(N)n1` [GSK2258759], for which the “%Inh” value came out at 0% in experiment [1] (setting [6]); 0% in experiment [2] (setting [6]); 19% in experiment [3] (setting [6]); 0% in experiment [4]; 24% in experiment [5] (setting [6]); 0% in the experiment with S6K1 (setting [6]). Also, the “%Inh” value in the experiment with SBK1 (setting [6]) was found to be 0%; in the experiment with SGK2 it was 0%; in the experiment on SGK3 (setting [6]), 3%; in the experiment on SGK, 0%.

As to `Cc1cc(N2Cc3ccccc3C2)nc(Nc2ccc(S(=O)(=O)N3CCOCC3)cc2)n1.Cl` [GSK1669917], the “%Inh” value in experiment [1] (setting [6]) is given as 0%; in [2] (setting [6]) it was 0%; in [3] (setting [6]) it was 7%; in experiment [4], 0%; in experiment [5] (setting [6]), 1%; in the experiment with S6K1 (setting [6]), 2%. The “%Inh” value with SBK1 (setting [6]) amounted to 16%; in the experiment with SGK2 it was 0%; in the experiment on SGK3 (setting [6]), 9%; in the experiment on SGK it was 0%.

As for `Nc1ncnc2[nH]c(-c3ccccc3)nc12` [AH5015], the “%Inh” value is 6% in experiment [1] (setting [6]); 0% in experiment [2] (setting [6]); 0% in experiment [3] (setting [6]); 9% in [4]; 34% in [5] (setting [6]); 22% in the experiment on S6K1 (setting [6]). In addition, the “%Inh” value in the experiment on SBK1 (setting [6]) was found to be 78%; in the experiment with SGK2, 5%; in the experiment with SGK3 (setting [6]), 18%; in the experiment on SGK, 21%.

Regarding `CS(=O)(=O)c1ccc(-c2nc3n(c2-c2ccncc2)CCC3)cc1` [SKF-105942], the “%Inh” value came to 5% in experiment [1] (setting [6]); 15% in experiment [2] (setting [6]); 0% in experiment [3] (setting [6]); 0% in [4]; 9% in experiment [5] (setting [6]); 17% in the experiment on S6K1 (setting [6]). Also, the “%Inh” value in the experiment with SBK1 (setting [6]) worked out at 5%; in the experiment on SGK2, 0%; in the experiment with SGK3 (setting [6]), 10%; in the experiment on SGK it was 0%.

For `CC(C)(C)c1ccc(C(=O)Nc2cn3cc(Cl)ccc3n2)cc1`, the “%Inh” value in experiment [1] (setting [6]) was determined as 28%; in [2] (setting [6]), 0%; in experiment [3] (setting [6]), 23%; in experiment [4] it was 45%; in [5] (setting [6]), 22%; in the experiment with S6K1 (setting [6]) it was 0%. The “%Inh” value in the experiment with SBK1 (setting [6]) is on record as 0%; with SGK2, 6%; with SGK3 (setting [6]), 0%; in the experiment with SGK, 8%.

Turning to `Clc1cc(Cl)cc(Nc2ccnc(Nc3cc(Cl)cc(Cl)c3)n2)c1` [GSK175726], the “%Inh” value in experiment [1] (setting [6]) was found to be 7%; in experiment [2] (setting [6]), 0%; in [3] (setting [6]), 4%; in [4], 13%; in experiment [5] (setting [6]), 22%; with S6K1 (setting [6]) it was 0%. Moreover, the “%Inh” value came to 9% with SBK1 (setting [6]), 0% in the experiment on SGK2, 13% with SGK3 (setting [6]) and 3% in the experiment with SGK.

Regarding `CC1=C(C(=O)Nc2cc3cn[nH]c3cc2F)C(c2ccc(C(F)(F)F)cc2)CC(=O)N1` (stereo not drawn) [GSK429286], the “%Inh” value in [1] (setting [6]) is 0%; in experiment [2] (setting [6]), 22%; in experiment [3] (setting [6]) it was 0%; in experiment [4], 0%; in experiment [5] (setting [6]), 18%; in the experiment with S6K1 (setting [6]), 14%. Further, the “%Inh” value with SBK1 (setting [6]) is on record as 22%; with SGK2, 4%; with SGK3 (setting [6]), 4%; with SGK it was 0%.

With `COc1cc2nccc(Nc3ccc(NC(=O)c4ccc(C)cc4)c(O)c3)c2cc1OC.Cl` [GW440132], the “%Inh” value amounted to 4% in [1] (setting [6]); 4% in experiment [2] (setting [6]); 0% in [3] (setting [6]); 0% in [4]; 0% in experiment [5] (setting [6]); 0% in the experiment on S6K1 (setting [6]). The “%Inh” value in the experiment on SBK1 (setting [6]) is reported as 10%; in the experiment with SGK2, 5%; in the experiment with SGK3 (setting [6]), 0%; in the experiment on SGK, 0%.

With `COc1cc2ncn(-c3cc(OCC4CCCO4)c(C(N)=O)s3)c2cc1OC` (stereo not drawn) [GSK204607], the “%Inh” value is recorded as 0% in experiment [1] (setting [6]); 9% in [2] (setting [6]); 2% in experiment [3] (setting [6]); 0% in [4]; 22% in experiment [5] (setting [6]); 0% in the experiment on S6K1 (setting [6]). Also, the “%Inh” value with SBK1 (setting [6]), in the experiment on SGK2, in the experiment on SGK3 (setting [6]) and in the experiment with SGK was 0% throughout.
